The structures appear in SMILES notation.

The target of the test is C-X-C chemokine receptor type 5 (Homo sapiens) (UniProt P32302). The experiment in a line: antagonism of CXCR6 versus CXCR5 signaling – cell-based, CHO-K1 PathHunter beta-arrestin, luminescence, set 4, selectivity assay for CXCR6 antagonist project, profiling panel (AID 651919). The note with it: run 1, at 79 µM (top of the series).
As usually defined, the inhibition is the drop in the measured response relative to a control, in per cent. As for `COc1ccc(NC(=O)CN2C3CCCC2CC(NC(=O)c2ccc4c(c2)OCO4)C3)cc1` (stereo not given), the inhibition was determined as 21%.

Consider `COc1cc(C(=O)NC2CC3CCCC(C2)N3CC(=O)Nc2ccc(F)cc2)cc(OC)c1OC` (stereo not given), for which the inhibition amounted to 1.06%. As to `COc1ccc(C(=O)NC2CC3CCCC(C2)N3CC(=O)Nc2ccc(F)cc2)cc1OC` (stereo not given), the inhibition stood at 1.06%.

As for `COc1ccc(NC(=O)CN2C3CCCC2CC(NC(=O)c2cc(OC)c(OC)c(OC)c2)C3)cc1` (stereo not given), the inhibition is -6.42%. Take `COc1ccc(C(=O)NC2CC3CCCC(C2)N3CC(=O)Nc2ccc(F)cc2)cc1` (stereo not given): the inhibition was -9.29%. As for `COc1cc(OC)cc(C(=O)NC2CC3CCCC(C2)N3CC(=O)Nc2ccc(C)cc2)c1` (stereo not given), the figure is 8.41%. Then `O=C(CN1C2CCCC1CC(NC(=O)c1ccc3c(c1)OCO3)C2)Nc1ccc(Cl)cc1` (stereo not given), with 44.8%; and `COc1ccc(NC(=O)CN2C3CCCC2CC(NC(=O)c2cccc(OC)c2)C3)cc1` (stereo not given), with 8.8%; and `COc1cc(OC)cc(C(=O)NC2CC3CCCC(C2)N3CC(=O)Nc2ccc(Cl)cc2)c1` (stereo not given), with 22.6%. As for `COc1ccc(NC(=O)CN2C3CCCC2CC(NC(=O)c2ccc(OC)c(OC)c2)C3)cc1` (stereo not given), the inhibition was -3.99%. Consider `COc1ccc(C(=O)NC2CC3CCCC(C2)N3CC(=O)Nc2ccc(Cl)cc2)cc1OC` (stereo not given), for which the inhibition was 0.551%. For `COc1ccc(C(=O)NC2CC3CCCC(C2)N3CC(=O)Nc2ccc(Cl)cc2)cc1` (stereo not given), the inhibition is 34.5%.

Regarding `COc1cc(C(=O)NC2CC3CCCC(C2)N3CC(=O)Nc2ccc(Cl)cc2)cc(OC)c1OC` (stereo not given), the inhibition was -11.9%.

As for `O=C(CN1C2CCCC1CC(NC(=O)c1ccc3c(c1)OCO3)C2)Nc1ccc(F)cc1` (stereo not given), the inhibition was 6.87%. With `COc1cc(OC)cc(C(=O)NC2CC3CCCC(C2)N3CC(=O)Nc2ccccc2)c1` (stereo not given), the inhibition stood at 37.4%.

(Values after PubChem BioAssay AID651919 (Sanford-Burnham Center for Chemical Genomics, 2012).)
